# In the library only some 10% were active in any assay of this set; here they are far more common.
# SW480 rereplic – DNA re-replication induction in SW480 cells. SW480 DNA re-replication, Hoechst DNA content imaging, 48 h. 1.8% of 340,000 active. Potency, µM (titrated, usually from 46.1 µM), inactives show at the highest dose re-replication activation, usual class: activators; also: % of control where 0% means no effect; nearly all actives have a fitted effect of over 55% in size
#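 DNA re-replication was detected as more nuclei of elevated Hoechst intensity after 48 hr exposure to compound (23 nL pinned per well of 250 cells).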
# RORgamma inh – blocks mouse ROR gamma transcriptional activity | P51450 | Drosophila S2 Gal4-RORgamma UAS-luciferase reporter, 20 h | Potency, µM (top dose mostly 53.6 µM), for the others: at the highest dose activity change, negative = inhibition, usual class: inhibitors | 5.4% of 310,000 active; also: % is scaled to controls: 0 for no effect and ±100 for the full control effect; nearly all actives have a fitted effect of over 60% in size
#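 In this cell-based reporter format, copper sulfate (700 uM final) drives Gal4–ROR gamma fusion expression from a metallothionein promoter in Drosophila Schneider cells; compounds preincubated 1 hr, reporter read after 20 hr at ambient temperature.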
# MCF10A rerep – induces DNA re-replication in MCF 10a normal breast cells; Potency, µM (titrated, usually from 46.1 µM), without a hit: top-dose activity, positive = re-replication, most hits filed as activators; MCF 10A DNA re-replication, Hoechst nuclear intensity, 48 h; 2.9% of 350,000 active; also: % of control where 0% means no effect; nearly all actives have a fitted effect of over 50% in size
# VP16 counter – counter-screen for ROR gamma inhibitors: Gal4-VP16 reporter; 3.5% of 310,000 active; Potency, µM (top dose mostly 53.6 µM), without a hit: at the highest dose activity, negative = inhibition, most hits filed as inhibitors; Drosophila S2 Gal4-VP16 UAS-luciferase, luminescence, 20 h; AID 2546;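 also: Gal4-VP16 expression switched on by copper sulfate through the metallothionein promoter; % is scaled to controls: 0 for no effect and ±100 for the full control effect; nearly all actives have a fitted effect of over 50% in size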
# ELG1 DNA repair – blocks ELG1-dependent DNA repair in HEK293T cells; HEK293T ELG1-luciferase reporter, luminescence, 16 h; DNA damage induced by 5-fluorouridine; Potency, µM (series often up to 46.1 µM), for the others: at the highest dose activity change, negative = inhibition, usual class: inhibitors; 2.3% of 330,000 active; AID 504467; also: % is scaled to controls: 0 for no effect and ±100 for the full control effect; nearly all actives have a fitted effect of over 55% in size
#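 In this reporter screen, reduction of luminescence relative to DMSO vehicle indicated activity. Compounds and 5-fluorouridine were added together to 2,000 cells per well, incubated for 16 hr at 37 °C, then developed with ONE-Glo.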
# ELG1 FLuc counter – luciferase inhibition in cell-free luciferin readout for ELG1 hits; 3% of 350 active; shares compounds with ELG1 DNA repair; Potency, µM (series often up to 46.1 µM), without a hit: at the top dose activity change, negative = inhibition, actives largely listed as inhibitors; cell-free firefly luciferase luminescence counter-screen, ViewLux; also: % is scaled to controls: 0 for no effect and ±100 for the full control effect
# ELG1 Luc conf – inhibits ELG1-dependent DNA repair in HEK293T cells, confirmed; 68% of 670 active; shares compounds with ELG1 DNA repair; HEK293T ELG1-luciferase levels, luminescence; cells co-treated with 5-fluorouridine; Potency, µM (series often up to 46.1 µM), for inactives: at the highest dose activity change, negative = inhibition, actives largely listed as inhibitors; AID 624248; also: % is scaled to controls: 0 for no effect and ±100 for the full control effect; nearly all actives have a fitted effect of over 55% in size
# ELG1-Luc MMS – MMS-stimulated human ELG1 repair inhibition, confirmed; shares compounds with ELG1 DNA repair; 53% of 670 active; Potency, µM (doses to about 46.1 µM), without a hit: top-dose activity change, negative = inhibition, hits mostly inhibitors; HEK293T luciferase-tagged ELG1 level, MMS stimulated; also: % is scaled to controls: 0 for no effect and ±100 for the full control effect; nearly all actives have a fitted effect of over 60% in size
# ELG1 5FU viab – confirmation of ELG1 repair inhibitors: viability with 5FU | AID 624250 | 670 tested, under 10 active | Potency, µM (doses to about 46.1 µM), inactives show at the top dose activity change, negative = viability loss, actives largely listed as cytotoxic | cell viability with 5-FU, ELG1-dependent repair | shares compounds with ELG1 DNA repair;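 also: ELG1-luc HEK293T cells cotreated with 5-fluorouridine at 10 µM final; viability measured 16 h after compound addition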
# ELG1 MMS viab – confirmation of ELG1 repair inhibitors: viability with MMS | Cell viability with MMS, ELG1-dependent DNA repair | AID 624251 | Potency, µM (titrated, usually from 46.1 µM), without a hit: at the highest dose activity change, negative = viability loss, most hits filed as cytotoxic | shares compounds with ELG1 DNA repair | 33% of 670 active;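 also: ELG1-luc HEK293T cells co-treated with 10 µM MMS; viability read 16 h after compound addition; % is scaled to controls: 0 for no effect and ±100 for the full control effect; nearly all actives have a fitted effect of over 60% in size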
# ELG1 unstim viab – counter-screen for ELG1 repair inhibitors: unstimulated cell viability; shares compounds with ELG1 DNA repair; cell viability counter-screen, unstimulated, luminescence; Potency, µM (series often up to 45.9 µM), without a hit: top-dose activity change, negative = loss of viability, usual class: cytotoxic; 8% of 900 active; AID 624252;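 also: compound exposure lasted 16 hours before reading; % is scaled to controls: 0 for no effect and ±100 for the full control effect; nearly all actives have a fitted effect of over 55% in size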
# FLuc enzyme – firefly luciferase inhibition counter-screen; shares compounds with ELG1 DNA repair; purified firefly luciferase, luminescence counter-screen; Potency, µM (series often up to 57.5 µM), for inactives: at the highest dose activity, negative = inhibition, most hits filed as inhibitors; 10% of 350 active; also: % is scaled to controls: 0 for no effect and ±100 for the full control effect
# Starred values were filed as active, the others as inactive; u = inconclusive; x = no result shown; [ ] = another dose, or the depositor's remark. Calls follow the shape of the dose curve; as a rule, active = well fitted curve in the direction sought with a large enough effect; inconclusive = small, poorly fitted or top-dose-only effect, or another doubt; inactive = no such curve, though single readings can be large; an effect the other way counts as inactive or inconclusive. Potency is read from the fitted curve at half-maximal effect.
SMILES,SW480 rereplic,RORgamma inh,MCF10A rerep,VP16 counter,ELG1 DNA repair,ELG1 FLuc counter,ELG1 Luc conf,ELG1-Luc MMS,ELG1 5FU viab,ELG1 MMS viab,ELG1 unstim viab,FLuc enzyme
C=CCC1([C@@H](C)CCC)C(=O)NC(=O)NC1=O,-105.5%,x,-18.1%,x,0.4%,x,x,x,x,x,x,x
C=CC[N+]1(C)CCC23c4c5ccc(O)c4O[C@H]2C(=O)CC[C@@]3(O)C1C5 (some centres not stated),10.4%,-0.5%,0.3%,-2.6%,x,x,x,x,x,x,x,x
CC1OC(=O)C(C(C)C)NC(=O)C(C(C)C)OC(=O)C(C(C)C)NC(=O)C(C)OC(=O)C(C(C)C)NC(=O)C(C(C)C)OC(=O)C(C(C)C)NC(=O)C(C)OC(=O)C(C(C)C)NC(=O)C(C(C)C)OC(=O)C(C(C)C)NC1=O (configuration not stated),x,0.251µM*,x,0.562µM*,x,u,12.4%,0.0354µM*,u,0.0792µM*,0.0354µM*,4.2%
CN(Cc1ccccc1)C(=O)CN1CCCC1=O,0.1%,1.3%,-0.5%,2.4%,-0.9%,x,x,x,x,x,x,x
CC(=O)O[C@H]1C[C@@H](O[C@@H]2[C@H](C)O[C@H](O[C@@H]3[C@H](C)O[C@H](O[C@@H]4CC[C@@]5(C)[C@@H](CC[C@]6(C)[C@]5(C)C[C@H](O)[C@]5(C)[C@@H](C7=CC(=O)OC7)CC[C@@]56O)C4)C[C@@H]3O)C[C@@H]2O)O[C@@H](C)[C@H]1O[C@H]1O[C@@H](CO)[C@@H](O)[C@@H](O)[C@@H]1O,x,12.0%[16.9 µM],x,1.7%[17 µM],x,u,1.07µM*,0.6µM*,u,1.69µM*,u,3.1%[35.2 µM]
Clc1cccc(Cl)c1,x,-14.4%,x,2.2%,x,x,x,x,x,x,x,x
COc1cc2c(cc1OC)C1C(=O)c3c(cc4c(c3O)C=CC(C)(C)O4)OC1CO2 (configuration not stated),x,2.82µM*,x,1µM*,x,-2.8%,u,0.706µM*,-3.5%,0.792µM*,u,u
COc1ccc(C(=O)CC2(CC(=O)c3ccc(OC)cc3)C(=O)N(C)C(=O)N(C)C2=O)cc1,-6.8%,-8.6%,-4.7%,u,1.64µM*,x,0.499µM*,2.6%,u,1.1%,-4.4%,x

# Bioassay records: PubChem BioAssay, National Center for Advancing Translational Sciences (NCATS)
